Bioassay records deposited in PubChem by The Scripps Research Institute Molecular Screening Center.
This is a sample that favours compounds with a hit; in the whole collection about 0.84% have one here.
SRC2 TRFRET art – TR-FRET signal artefacts, primary screen, artefact control for PPARgamma SRC-2 agonist project, biochemical. TR-FRET artefact counter-screen; stronger effect = higher value. TR-FRET ratio at 8 µM. actives 0.4% (n = 200,000)
SRC1 TRFRET art – TR-FRET detection interference compounds, primary screen, artefact control for PPARgamma SRC-1 recruitment agonists, biochemical, TR-FRET emission ratio; TR-FRET detection artefact counter-screen; stronger effect = higher value; TR-FRET ratio at 8 µM; actives 0.34% (n = 99,000); AID 1051, 2008; in the data active = TR-FRET ratio above about 2300
PPARg SRC-2 ag – agonists of PPARg-SRC-2 recruitment, primary screen, biochemical, HTS; Peroxisome proliferator-activated receptor gamma (Homo sapiens), P37231; PPARgamma LBD-SRC-2 recruitment; activation, % at 8 µM; actives 0.34% (n = 200,000); AID 1032, 2008; in the data active = activation above about 22%
Target sequence (P37231 whole entry, looked up, the tested form may be a part): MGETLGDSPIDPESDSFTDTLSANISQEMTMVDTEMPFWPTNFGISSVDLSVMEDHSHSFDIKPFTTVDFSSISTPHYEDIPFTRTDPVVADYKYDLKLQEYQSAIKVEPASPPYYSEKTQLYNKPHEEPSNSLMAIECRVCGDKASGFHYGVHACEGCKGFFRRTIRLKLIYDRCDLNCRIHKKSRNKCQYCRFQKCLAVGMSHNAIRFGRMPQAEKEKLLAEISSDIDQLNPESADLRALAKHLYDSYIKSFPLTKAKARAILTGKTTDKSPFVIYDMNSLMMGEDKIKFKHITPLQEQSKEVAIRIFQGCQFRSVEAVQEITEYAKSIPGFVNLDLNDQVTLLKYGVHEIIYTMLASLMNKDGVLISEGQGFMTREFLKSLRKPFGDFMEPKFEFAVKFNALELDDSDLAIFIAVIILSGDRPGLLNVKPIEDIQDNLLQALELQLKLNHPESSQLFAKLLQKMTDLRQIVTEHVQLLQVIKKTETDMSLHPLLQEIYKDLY
PPARg SRC3 recr – PPARgamma agonists recruiting SRC-3 coactivator, primary screen, biochemical; Peroxisome proliferator-activated receptor gamma (Homo sapiens), P37231; actives 0.26% (n = 200,000); activation, % at 8 µM; biochemical PPARgamma/SRC-3 coactivator recruitment assay; in the data active = activation above about 23%
PPARg SRC1 recr – PPARgamma agonists recruiting SRC-1 coactivator, primary screen, biochemical; Peroxisome proliferator-activated receptor gamma (Homo sapiens), P37231; PPARgamma-SRC-1 coactivator recruitment biochemical assay; activation, % at 8 µM; actives 0.41% (n = 200,000); in the data active = activation above about 19%
SRC3 TRFRET art – TR-FRET detection interference compounds, artefact control for PPARgamma SRC-3 recruitment agonists, biochemical, TR-FRET ratio; TR-FRET ratio at 8 µM; AID 1048, 2008; actives 0.39% (n = 99,000); TR-FRET artefact counter-screen, PPARgamma/SRC-3 format; stronger effect = higher value
Each line names hits and unclear results; the compound was inactive in the other large screens. Cut-off read from the data, not from the text of the source, unless noted: active = TR-FRET ratio above about 2000; inactive = the rest.

Cc1ccc2nc(SCC(=O)NCc3cccs3)c(C#N)cc2c1	PPARg SRC1 recr 41.6 (no result: SRC1 TRFRET art, SRC3 TRFRET art)
CC1CN(C(=S)NC(=O)c2ccco2)CC(C)O1 (stereo unspecified)	none
CCc1cccc(NC(=O)C2CCCN(S(=O)(=O)c3c(C)[nH]c(=O)[nH]c3=O)C2)c1 (stereo unspecified)	none (no result: SRC1 TRFRET art, SRC3 TRFRET art)
Cc1cnc(NC(=O)c2ccc(OCC3CCCO3)cc2)s1 (stereo unspecified)	none
O=C(Nc1ccncc1)c1cn(-c2ccccc2)nc1-c1cccs1	none (no result: SRC1 TRFRET art, SRC3 TRFRET art)
Cc1onc(-c2ccccc2)c1C(=O)OCC(=O)Nc1cc(S(=O)(=O)N2CCOCC2)ccc1Cl	none
O=C(CSc1nnc(-c2cccs2)n1-c1ccccc1)N1CCc2ccccc21	PPARg SRC1 recr 30 (no result: SRC1 TRFRET art, SRC3 TRFRET art)
Cn1c(SCC2CCCO2)nnc1-c1cccc([N+](=O)[O-])c1 (stereo unspecified)	none
COC(=O)c1ccccc1NC(=O)Cc1nc(-c2ccccc2)sc1-c1ccc(C)cc1	SRC3 TRFRET art 2243
COc1cc(OC)cc(C(=O)NCC(=O)OCC(=O)c2ccc3c(c2)-c2ccccc2C3)c1	SRC2 TRFRET art 2065, SRC3 TRFRET art 2602
CC1(C)CC(=O)c2cc3c(N)c(C(=O)NCc4ccccc4)sc3nc2C1	none (no result: SRC1 TRFRET art, SRC3 TRFRET art)
Cc1ccc(S(=O)(=O)Nc2ccc3c(c2)c2c(n3S(=O)(=O)c3ccc(C)cc3)CCCC2=O)cc1	none
CC(=O)Nc1ccc(Nc2nc(-c3ccccc3)nc3ccccc23)cc1	none
CCOC(=O)c1c(NC(=O)CSc2nc3cc(Cl)ccc3s2)sc(C(C)=O)c1C	none
COc1cccc(OC)c1-c1nn2c(-c3cc(-c4ccccc4)n[nH]3)nnc2s1	PPARg SRC1 recr 19.6 (no result: SRC1 TRFRET art, SRC3 TRFRET art)
CC(C)n1c(SCC(=O)NCc2ccco2)nc2c1c(=O)n(C)c(=O)n2C	PPARg SRC1 recr 20.3 (no result: SRC1 TRFRET art, SRC3 TRFRET art)
Cc1ccsc1-c1nc(CN2C[C@@H](C)O[C@@H](C)C2)c(C)o1	none
COc1ccc(OC)c(-c2csc(NC(=O)c3ccc(OCC4CCCO4)cc3)n2)c1 (stereo unspecified)	SRC3 TRFRET art 2496
COc1cccc(-c2ccc(C#N)c(SCC(=O)NCCc3cccc(Cl)c3)n2)c1	SRC2 TRFRET art 1982 (no result: SRC1 TRFRET art, SRC3 TRFRET art)
O=C(c1cc(-c2ccccn2)nc2c(Cl)cccc12)N1CCN(S(=O)(=O)c2ccccc2)CC1	SRC2 TRFRET art 2813, SRC3 TRFRET art 3978
CCOc1ccc(-n2nc3c(=O)[nH]nc(C)c3c2C)cc1	none
Cn1c(SCc2cccnc2)nc2c(c1=O)SCC2	SRC2 TRFRET art 2241
CC1CCC2C(=O)N(c3ccc(Cc4ccncc4)cc3)C(=O)C2C1 (stereo unspecified)	none
O=C(COc1ccc(/C=N/NC(=O)c2cc3ccccc3o2)cc1Br)Nc1ccccc1	SRC2 TRFRET art 3281, PPARg SRC-2 ag 63 (no result: SRC1 TRFRET art, SRC3 TRFRET art)
Cc1ccc(N2C(=O)C3CCC(c4ccccc4)CC3C2=O)cc1 (stereo unspecified)	SRC1 TRFRET art 2647, PPARg SRC1 recr 37
N#Cc1c(NC(=O)C2CC(Cl)=CCC2C(=O)O)sc2c1CCCC2 (stereo unspecified)	none
O=C(CSc1nc2cccnc2n1Cc1ccccc1)NCc1ccco1	PPARg SRC1 recr 34 (no result: SRC1 TRFRET art, SRC3 TRFRET art)
Cc1ccccc1C(=O)c1cccn1CC(=O)NCCC1=CCCCC1	SRC1 TRFRET art 2753
CCOC(=O)c1sc(N2C(=O)C(O)=C(C(=O)c3ccco3)C2c2ccccc2)nc1C (stereo unspecified)	none (no result: SRC1 TRFRET art, SRC3 TRFRET art)
OCCN=C1CCCc2c1[nH]c1ccc(Br)cc21	PPARg SRC1 recr 18.9 (no result: SRC1 TRFRET art, SRC3 TRFRET art)
Cc1ccc2nc(-c3ccc(NC(=O)CCS(=O)(=O)c4ccccc4)cc3)sc2c1	SRC3 TRFRET art 2301
COc1ccc(/C(C)=N/NC(=O)CNC(=O)/C=C\c2ccco2)cc1	none
CCC1(c2ccc(F)cc2)NC(=O)N(CC(=O)Nc2ccc(-c3nc4ccc(C)cc4s3)cc2)C1=O (stereo unspecified)	SRC3 TRFRET art 2350
Cn1c(=O)c2c(nc(SCC(=O)NCc3ccco3)n2C)n(C)c1=O	none (no result: SRC1 TRFRET art, SRC3 TRFRET art)
Cc1ccc(-c2nnc(NCc3nc4ccccc4[nH]3)c3ccccc23)cc1S(=O)(=O)N1CCCCC1	SRC3 TRFRET art 2547
Cc1c(N=Nc2ccc(O)cc2)c(=O)n(-c2ccccc2)n1C	SRC3 TRFRET art 2164
CC(C)NC(=O)COC(=O)c1cccc(NS(=O)(=O)/C=C/c2ccccc2)c1	PPARg SRC-2 ag 21.9
CCCCC(=O)N(Cc1ccc(-c2ccccc2-c2nn[nH]n2)cc1)[C@H](C(=O)O)C(C)C	none
Cc1ccc(-c2csc3ncnc(-n4nnc5ccccc54)c23)cc1	SRC3 TRFRET art 2064
Cc1ccc(Cl)cc1NC(=S)N(CCCN1CCOCC1)Cc1ccco1	none
CC1=NNC(=O)C1CCC(=O)N/N=C(\C)c1ccccc1 (stereo unspecified)	none
O=C(Nc1ccccc1C(=O)O)/C(=C/c1ccc([N+](=O)[O-])cc1)NC(=O)c1ccc(Br)o1	none
O=C(CCSc1ccccn1)c1ccccc1	none
COc1ccc(Cn2c(-c3ccc(C)cc3)nc3c(c(=O)c4ccccc4n3C)c2=O)cc1	SRC2 TRFRET art 2131, PPARg SRC-2 ag 29
CC(C)NC(=O)COC(=O)C1CSC2(c3ccc(Br)cc3)CCC(=O)N12 (stereo unspecified)	none
CCCC1O[C@@H]2C[C@H]3[C@@H]4CCC5=CC(=O)C=C[C@]5(C)[C@H]4[C@@H](O)C[C@]3(C)[C@]2(C(=O)CO)O1 (stereo partly specified)	none
O=C(c1cn(-c2ccccc2)nc1-c1cccs1)N1CCN(c2ccc(F)cc2)CC1	SRC2 TRFRET art 2165 (no result: SRC1 TRFRET art, SRC3 TRFRET art)
CCOC(=O)Cn1ncn(-c2ccc(OC(F)(F)F)cc2)c1=O	none
Cc1sc2ncn(CC(=O)NCCCC(=O)N3CCN(Cc4ccc5c(c4)OCO5)CC3)c(=O)c2c1C	none
Cn1nc(-c2ccccc2)c(C(=O)Nc2ccc(Cl)cc2)c1Cl	none (no result: SRC1 TRFRET art, SRC3 TRFRET art)
NC(=S)Nc1cccc2cc3ccccc3cc12	PPARg SRC-2 ag 22 (no result: SRC1 TRFRET art, SRC3 TRFRET art)
Cc1ccc2nc(SCC(=O)NCc3ccco3)c(C#N)cc2c1	SRC2 TRFRET art 2312 (no result: SRC1 TRFRET art, SRC3 TRFRET art)
Cc1ccc(-c2csc3ncnc(SCC(=O)NCc4ccc5c(c4)OCO5)c23)cc1	SRC2 TRFRET art 2614 (no result: SRC1 TRFRET art, SRC3 TRFRET art)
CC1=NNC(=O)C1CC(=O)N/N=C(\C)c1ccco1 (stereo unspecified)	SRC1 TRFRET art 2343
CCn1cc(/C=C/C(=O)Nc2ccn(Cc3c(F)c(F)c(F)c(F)c3F)n2)cn1	PPARg SRC-2 ag 28
CCN1CCCC1CNC(=O)c1cc2c(-c3ccc(Cl)cc3)nn(C)c2s1 (stereo unspecified)	PPARg SRC1 recr 22 (no result: SRC1 TRFRET art, SRC3 TRFRET art)
Cc1ccc(S(=O)(=O)c2nnn(-c3cccc(F)c3)c2N)cc1	none
O=C(O)C1CCC(Cn2c(SCc3cc(=O)n4cc(Br)ccc4n3)nc3ccsc3c2=O)CC1 (stereo unspecified)	SRC3 TRFRET art 2459
COc1cc(C(=O)NC2CCCNC2)cc(OC)c1OC (stereo unspecified)	none
CCOC(=O)N1CCN(C(=S)NC(=O)c2ccc(F)c(F)c2)CC1	none
CCc1ccc(OCC(=O)NNC(=O)CSc2ncnc3sc(C)c(C)c23)cc1	PPARg SRC1 recr 54.5 (no result: SRC1 TRFRET art, SRC3 TRFRET art)
CC1=NNC(=O)c2ccccc2O1	none
